Reference: the supplement of paper PMC8728848
Shown is part of a subset that was picked to be rich in the strongest signals.

What was measured:
Experiment in all cases: glycan array binding signal (z-score within array); higher = stronger binding
Settings in all cases: glycan notation: IUPAC condensed, linker removed
[1] = biological target: Fuc(a1-2)Gal(b1-4)GlcNAc(b1-3)Gal(b1-4)GlcNAc(b1-3)Gal(b1-4)GlcNAc
Summary of the method: (§1)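 Glycan array data were curated from 3228 arrays in the Consortium for Functional Glycomics database and kept only where the protein sequence was available. Glycan names were converted to IUPAC-condensed notation, and columns mapping to the same glycan were averaged. The binding signal is a within-array Z-score, averaged across arrays of the same protein sequence at different concentrations or buffers and across linkers. Negative Z-scores can be read as non-binding.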

[2] = biological target: Fuc(a1-2)Gal(b1-4)[Fuc(a1-3)]GalNAc(b1-3)Gal(b1-4)[Fuc(a1-3)]GlcNAc
Summary of the method: as §1

[3] = biological target: Fuc(a1-2)Gal(b1-4)[Fuc(a1-3)]GalNAc(b1-3)Gal(b1-4)[Fuc(a1-3)]GlcNAc(b1-3)Gal(b1-4)[Fuc(a1-3)]GalNAc
Summary of the method: as §1

[4] = biological target: Fuc(a1-2)Gal(b1-4)[Fuc(a1-3)]GlcNAc
Summary of the method: as §1

[5] = biological target: Fuc(a1-2)[Gal(a1-3)]Gal
Summary of the method: as §1

[6] = biological target: Fuc(a1-2)[Gal(a1-3)]Gal(b1-4)[Fuc(a1-3)]GlcNAc
Summary of the method: as §1

[7] = biological target: Fuc(a1-2)[GalNAc(a1-3)]Gal
Summary of the method: as §1

[8] = biological target: Fuc(a1-3)GlcNAc
Summary of the method: as §1

[9] = biological target: Fuc(a1-3)[Gal(b1-4)]GlcNAc
Summary of the method: as §1

[10] = biological target: Gal(a1-2)Gal
Summary of the method: as §1

[11] = biological target: Gal(b1-3)[Neu5Ac(a2-6)]GalNAc
Summary of the method: as §1

[12] = biological target: Gal(b1-3)[Neu5Ac(b2-6)]GlcNAc
Summary of the method: as §1

[13] = biological target: Gal(b1-4)GlcNAc(b1-2)Man(a1-3)[Gal(b1-4)GlcNAc(b1-2)Man(a1-6)]Man(b1-4)GlcNAc(b1-4)GlcNAc
Summary of the method: as §1

[14] = biological target: Gal(b1-4)GlcNAc(b1-3)Gal(b1-4)GlcNAc(b1-3)Gal(b1-4)GlcNAc
Summary of the method: as §1

[15] = biological target: Gal(b1-4)GlcNAc(b1-3)[Gal(b1-4)GlcNAc(b1-6)]GalNAc
Summary of the method: as §1

[16] = biological target: Gal(b1-4)GlcNAc(b1-6)[Gal(b1-3)]GalNAc
Summary of the method: as §1

[17] = biological target: Gal6S(b1-4)Glc6S
Summary of the method: as §1

[18] = biological target: GalNAc(b1-4)GlcNAc
Summary of the method: as §1

[19] = biological target: GlcNAc(b1-3)GalNAc
Summary of the method: as §1

[20] = biological target: Kdn(a2-3)Gal(b1-4)GlcNAc
Summary of the method: as §1

[21] = biological target: Neu5Ac(a2-3)Gal(b1-4)[Fuc(a1-3)]GlcNAc
Summary of the method: as §1

[22] = biological target: Neu5Gc(a2-3)Gal(b1-3)GlcNAc
Summary of the method: as §1

[23] = biological target: Fuc(a1-2)GlcNAc
Summary of the method: as §1

[24] = biological target: Fuc(b1-3)GlcNAc
Summary of the method: as §1

[25] = biological target: Gal(a1-3)GalNAc
Summary of the method: as §1

[26] = biological target: Gal(a1-4)Gal(b1-4)Glc
Summary of the method: as §1

[27] = biological target: Gal(b1-3)[GlcNAc(b1-6)]GalNAc
Summary of the method: as §1

[28] = biological target: GalNAc(b1-3)GalNAc
Summary of the method: as §1

[29] = biological target: GlcNAc(b1-3)Gal(b1-4)Glc
Summary of the method: as §1

[30] = biological target: GlcNAc(b1-3)[GlcNAc(b1-6)]GlcNAc(b1-4)GlcNAc
Summary of the method: as §1

[31] = biological target: GlcNAc(b1-4)GlcNAc(b1-4)GlcNAc
Summary of the method: as §1

[32] = biological target: Man(a1-2)Man(a1-3)Man
Summary of the method: as §1

[33] = biological target: Neu5Ac(a2-3)Gal(b1-3)[Fuc(a1-4)]GlcNAc(b1-3)Gal(b1-4)[Fuc(a1-3)]GlcNAc
Summary of the method: as §1

[34] = biological target: Neu5Ac(a2-3)[Neu5Ac(a2-6)]GalNAc
Summary of the method: as §1

Binder | glycan array binding signal (z-score) [1] | glycan array binding signal (z-score) [2] | glycan array binding signal (z-score) [3] | glycan array binding signal (z-score) [4] | glycan array binding signal (z-score) [5] | glycan array binding signal (z-score) [6] | glycan array binding signal (z-score) [7] | glycan array binding signal (z-score) [8] | glycan array binding signal (z-score) [9] | glycan array binding signal (z-score) [10] | glycan array binding signal (z-score) [11] | glycan array binding signal (z-score) [12] | glycan array binding signal (z-score) [13] | glycan array binding signal (z-score) [14] | glycan array binding signal (z-score) [15] | glycan array binding signal (z-score) [16] | glycan array binding signal (z-score) [17] | glycan array binding signal (z-score) [18] | glycan array binding signal (z-score) [19] | glycan array binding signal (z-score) [20] | glycan array binding signal (z-score) [21] | glycan array binding signal (z-score) [22] | glycan array binding signal (z-score) [23] | glycan array binding signal (z-score) [24] | glycan array binding signal (z-score) [25] | glycan array binding signal (z-score) [26] | glycan array binding signal (z-score) [27] | glycan array binding signal (z-score) [28] | glycan array binding signal (z-score) [29] | glycan array binding signal (z-score) [30] | glycan array binding signal (z-score) [31] | glycan array binding signal (z-score) [32] | glycan array binding signal (z-score) [33] | glycan array binding signal (z-score) [34]
NakA (Mycobacterium tuberculosum) (protein) SVVKPTKVTVFSPDGGADNPGEADLAIDGNPATSWKTDIYTDPVPFPSFKNGVGLMLQLPQATVVGTVAIDVASTGTKVEIRSASTPTPATLEDTAVLTSATALRPGHNTISVEAAAPTSNLLVWISTLGTTDGKSQADISEITIYAASD | 2.46 | 1.53 | 2.85 | 2.46 | 0.037 | 2.29 | 0.057 | 3.17 | -0.303 | -0.019 | -0.457 | -0.353 | -0.5 | -0.502 | -0.414 | -0.553 | -0.213 | -0.305 | -0.001 | -0.507 | -0.418 | -0.404 |  |  |  |  |  |  |  |  |  |  |  | 
F17eG (Escherichia coli), Q9RH92 (protein) MTNFYKVFLAVFILVCCNISHAAVSFIGSTENDVGPSQSSYSRTHAMDNLPFVYNTGYNIGYQNANVWRISGGFCVGLDGKVDLPVVGSLDGQSIYGLTEEVGLLIWMGDTNYSRGTAMSGNSWENVFSGWCVGNYVSTQGLSVHVRPVILKRNSSAQYSVQKTSIGSIRMRPYNGSSAGSVQTTVNFSLNPFTLNDTVTSCRLLTPSAVNVSLAAISAGQLPSSGDEVVAGTTSLKLQCDAGVTVWATLTDATTPSNRSDILTLTGASTATGVGLRIYKNTDSTPLKFGPDSPVKGNENQWQLSTGTETSPSVRLYVKYVNTGEGINPGTVNGISTFTFSYQ | -0.298 |  |  |  |  |  |  |  |  |  |  |  |  |  |  | -0.31 |  |  |  |  |  |  | -0.176 | -0.315 | -0.302 | -0.293 | 4.13 | 4.3 | 4.59 | 4.3 | 0.197 | -0.302 | -0.097 | -0.208
